# Bioassay records (PubChem BioAssay)
# miR-21 reporter: qHTS Assay for Modulators of miRNAs and/orActivators of miR-21; HeLa miR-21 FLuc reporter, luciferase, 48 h; Potency, µM (highest dose often 38.3 µM), for the others: at the top dose activity change, positive = activation, hits mostly activators; 340,000 tested, under 10 active; AID 2288, 2010;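 also: % of control where 0% means no effect; miR-21 action dims this reporter so a rising signal means less miR-21 action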
#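 HeLa cells endogenously expressing miR-21, stably carrying CMV-driven firefly luciferase with a downstream miR-21 binding site, 2000 cells/well. Titrations up to approximately 40 uM, 48 hours; luciferase luminescence read.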
# IL2 activator: qHTS of IL-2 Activators. IL-2 activation reporter assay, cell-based qHTS; stimulated with anti-CD3/CD4/CD28 beads; in transgenic mouse T cells. activation, % (series mostly up to about 46 µM). 360,000 compounds, 0.065% hits; in the data active = activation above about 50%; inconclusive = mostly about 30% to 49%; also: 0% is about no effect
#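 Unstimulated transgenic mouse T cells, 750 per well, received compound and, after 60 minutes, anti-CD3/anti-CD4 bead plus anti-CD28 stimulation. EGFP and DsRed were quantified after 18 hours.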
# Nrf2 activator: qHTS of Nrf2 Activators | AID 624171, 2012 | 410,000 compounds, 0.31% hits | Potency, µM (titrated, usually from 46.1 µM), for the others: top-dose activation, usual class: activators | AREc32 ARE-luciferase reporter (MCF7-derived line), luminescence, 24 h; also: potency is read from the fitted curve at half-maximal effect; % of control where 0% means no effect; nearly all actives have a fitted effect of over 65% in size
#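 Luminescent ARE reporter assay in AREc32_Fluc cells: overnight plating at 37 deg C, 24 hr compound incubation, Steady-Glo added, 30 min RT before reading.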
# Nrf2 block: Nrf2 qHTS screen for inhibitors; A549 ARE-Fluc reporter, luciferase luminescence, 18-24 h; Potency, µM (doses to about 46 µM), inactives show top-dose activity change, negative = inhibition, hits mostly inhibitors; 360,000 compounds, 2.1% hits; AID 504444, 2011; also: potency is read from the fitted curve at half-maximal effect; % is scaled to controls: 0 for no effect and ±100 for the full control effect; nearly all actives have a fitted effect of over 60% in size
#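 A549 ARE_Fluc cells, 5000/well, 5% FBS OPTI-MEM; compounds in dose-response, 18-24 h at 37 °C/5% CO2; CellTiter-Fluor viability read (Ex 405/Em 525), then BugLite luciferase luminescence = Nrf2 activity.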
# ClpP mod: qHTS Assay for Activators of ClpP; ATP-dependent Clp protease proteolytic subunit (Bacillus subtilis (strain 168)), P80244; purified B. subtilis ClpP, FRET peptide cleavage, 20 min; Potency, µM (titrated, usually from 57.5 µM), without a hit: at the highest dose activity change, negative = active; 340,000 compounds, 1.9% hits; active = well fitted falling curve with a large enough effect; inconclusive = small, poorly fitted or top-dose-only effect; inactive = no such curve, though single readings can be large or run the other way; also: potency is read from the fitted curve at half-maximal effect; the source files actives as falling curves though it sought activators and does not explain the sign; nearly all actives have a fitted effect of over 65% in size
# Target sequence (P80244 whole entry, looked up): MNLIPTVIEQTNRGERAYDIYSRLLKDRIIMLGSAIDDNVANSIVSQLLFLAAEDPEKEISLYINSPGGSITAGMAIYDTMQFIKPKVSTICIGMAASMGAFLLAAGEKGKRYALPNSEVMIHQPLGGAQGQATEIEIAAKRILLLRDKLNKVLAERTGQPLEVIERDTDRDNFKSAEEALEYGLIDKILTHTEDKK
#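 Purified B. subtilis ClpP, 10 microg/mL final in Tris/HCl pH8 with KCl, BSA, glycerol and Tween-20, cleaved an Abz/nitrotyrosine-quenched decapeptide. Fluorescence (ex 320, em 430) was read at 0 and 20 min at room temperature. Delta was normalized to 5.8 microM ADEP and DMSO/no-enzyme controls.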
# A549 tox: Nrf2 qHTS screen for inhibitors: counterscreen for cytotoxicity | A549 ARE-Fluc cells, CellTiter-Fluor viability, 18-24 h | 390,000 compounds, 0.16% hits | Potency, µM (doses to about 46 µM), without a hit: at the top dose activity change, negative = cytotoxicity, most hits filed as inhibitors; also: potency is read from the fitted curve at half-maximal effect; % is scaled to controls: 0 for no effect and ±100 for the full control effect
#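 A549 ARE_Fluc cells in 5% FBS OPTI-MEM were exposed to compounds in concentration-response for 18-24 h at 37 deg C. Viability was read by CellTiter-Fluor fluorescence (Ex 405/Em 525) after 30 min, before the luciferase read.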
# The depositor's hits bear a star; ? = inconclusive; / = no result shown. The list is not random: actives were taken first. Their share in the collection is about 3.7%. Unless noted, calls follow the shape of the dose curve; as a rule, active = well fitted curve in the direction sought with a large enough effect; inconclusive = small, poorly fitted or top-dose-only effect, or another doubt; inactive = no such curve, though single readings can be large; an effect the other way counts as inactive or inconclusive.
SMILES,miR-21 reporter,IL2 activator,Nrf2 activator,Nrf2 block,ClpP mod,A549 tox
C=CCn1c(-c2ccoc2)n[nH]c1=S,-3.6%,-2.3,1.8%,?,31.6µM*,10.6%
CCOc1ccccc1NC(=O)CSc1nc2c([nH]c3ccccc32)c(=O)n1-c1ccccc1,2.5%,/,11.4%,/,4.4%,-8.0%
COCCCNC(=S)N1CCCN(c2nc3cc(C)ccc3cc2C#N)CC1,4.7%,0.0,3.2%,16.4µM*,-24.9%,-11.7%
Cc1ccc2[nH]c(CSc3nnc(NC(=O)COc4ccc(F)cc4)s3)cc(=O)c2c1,-7.1%,/,0.5%,/,-4.6%,2.3%
CCOC(=O)c1c(NC(=O)c2cccc(N3C(=O)CCC3=O)c2)sc(C)c1C,-3.5%,-1.4,0.2%,-25.7%,-9.5%,-5.1%
CCCC(=O)N1c2ccccc2-c2nnc(SC)nc2OC1c1sccc1C (centres undefined),0.2%,/,0.4%,9.4%,-6.2%,-6.2%
Cc1nn(CC(=O)N2CCN(c3ccccc3F)CC2)c(=O)c2cccn12,0.8%,/,-0.2%,?,0.9%,8.9%
Cc1ccc(NC(=O)c2ccccc2F)cc1S(=O)(=O)N1CCCCCC1,3.5%,-4.1,5.8%,16.4µM*,/,-10.8%
Cc1ccc2c(=O)cc(C(=O)N(Cc3ccc(C(C)(C)C)cc3)C3CCS(=O)(=O)C3)oc2c1 (centres undefined),0.3%,/,5.8%,-15.3%,2.3%,-26.7%
COC(=O)c1cn(CC(=O)N2CCCCCC2)c2ccccc12,-10.7%,-1.5,0.0%,2.7%,-1.2%,0.4%
COc1ccc(OC)c(-c2nnc(-c3ccc(C)o3)o2)c1,-40.8%,-1.0,11.2µM*,?,?,1.0%
COc1ccc(NS(=O)(=O)c2cccc(C(=O)NCC(c3ccc(OC)cc3)N3CCCCC3)c2)cc1 (centres undefined),/,-0.6,1.5%,17.5%,-4.4%,-9.5%
CCc1ccccc1NC(=O)CN(Cc1ccccc1)S(=O)(=O)c1ccc(Br)cc1,-2.0%,/,5.2%,-10.8%,-1.2%,6.6%
O=c1[nH]c2cc3c(cc2cc1CN(CCCO)Cc1nnnn1Cc1ccc(F)cc1)OCO3,-4.1%,-0.5,-0.3%,/,31.6µM*,?
O=C1CCCC2=C1C1(CCCC1)N=C(Nc1nc3cc4ccccc4cc3o1)N2,/,/,/,-2.4%,/,-2.1%
COc1ccccc1N1CCN(C2=Nc3cccc4cccc2c34)CC1,6.9%,-0.3,6.1%,?,/,?
CCc1ccc(C(=O)COC(=O)c2cc([N+](=O)[O-])ccc2NCCO)cc1,-6.1%,-3.5,3.1%,7.31µM*,-0.1%,14.6µM*
Cc1ccc(CSCCNC(=O)c2ccc(N(C)S(=O)(=O)c3ccccc3)cc2)cc1,1.0%,0.5,4.5%,?,-1.3%,0.1%
O=C(Nc1cccc2nsnc12)c1ccc(F)cc1,-21.5%,0.0,11.2µM*,?,0.9%,4.9%
Cc1ccc(NS(=O)(=O)c2ccc3ccccc3c2)cc1C,/,/,/,?,/,16.2%
CS(=O)(=O)c1ccc(C(=O)Nc2cc(-c3ccccc3)nn2-c2ccccc2)cc1,/,0.5,3.3%,14.6µM*,-6.0%,-12.7%
Cc1cc(C)c2cc(CN(CCO)Cc3nnnn3Cc3ccccc3)c(=O)[nH]c2c1,-5.3%,0.4,0.4%,12.3%,-8.8%,0.8%
COc1ccccc1-c1nnc(Nc2nc3c(OC)cccc3s2)o1,0.9%,0.6,10.6%,?,35.5µM*,-14.3%
Fc1ccc(-c2noc3ncnc(NCC4CCN(Cc5ccc(Cl)cc5)CC4)c23)cc1,29.5%,/,5.8%,-2.9%,2.4%,?
CC[n+]1c(/C=C/Nc2ccccc2)sc2ccccc21,7.5%,-2.9,4.0%,-24.6%,-2.1%,-8.2%
SMILES,miR-21 reporter,IL2 activator,Nrf2 activator,Nrf2 block,ClpP mod,A549 tox
CCCCc1nc(N2CCOCC2)c(C#N)c2c1CCCC2,-5.8%,-0.1,0.4%,3.4%,25.1µM*,2.2%
Cc1c(C(C)C)c(=O)n(-c2ccc(S(=O)(=O)NC3CC3)cc2)n1C,-2.5%,-0.4,0.3%,?,/,1.7%
Cc1ccsc1C(=O)OCC(=O)NCc1ccco1,-16.1%,-0.8,18.3%,0.1%,3.16µM*,-1.2%
Cc1ccc2[nH]c(=O)c(C(c3nnnn3CC3CCCO3)N3CCc4ccccc4C3)cc2c1 (centres undefined),-5.7%,1.9,0.4%,-11.5%,-19.3%,-9.3%
O=c1[nH]c2ccc(NS(=O)(=O)c3ccc(F)cc3)cc2s1,-0.8%,/,10.8%,/,-4.1%,9.7%
O=C(NCc1ccccc1)N1CCn2c(nc3ccccc32)C1,-15.8%,-2.4,0.4%,0.3%,31.6µM*,-1.6%
COc1ccc(-c2cc3ccccc3n2CC(O)CNC(CO)(CO)CO)cc1 (centres undefined),-14.5%,-2.5,3.3%,7.6%,35.5µM*,2.8%
Cc1ccc(NC(=O)c2ccc(OCc3c(C)noc3C)cc2)cc1C,/,0.3,1.6%,18.4µM*,-1.4%,?
O=c1cc(CCl)nc2sc3ccccc3n12,1.5%,-3.7,2.0%,-6.8%,-2.5%,-6.4%
COc1ccc(CCNC(=S)N2CCC(Cc3ccccc3)CC2)cc1OC,14.3%,-2.2,5.6%,?,7.94µM*,4.2%
CCOc1ccc(NC(=O)Nc2nnc(CC)s2)cc1,-40.5%,3.0,4.1%,/,28.2µM*,-2.9%
CCc1nnc(NC(=O)c2ccc(S(=O)(=O)N(C)Cc3ccccc3)cc2)o1,?,-3.1,-2.4%,7.31µM*,-3.7%,-24.7%
O=c1[nH]c(/C=C/c2ccc(OC(F)F)cc2)nc2c1cnn2-c1ccccc1,-6.4%,-1.7,0.0%,16.4µM*,/,-14.8%
O=C1CSC(c2nn(-c3ccccc3)cc2-c2cc3ccccc3oc2=O)N1Cc1ccco1 (centres undefined),-2.9%,-2.3,11.7%,-12.7%,35.5µM*,-4.0%
N#CN1CCC(NC(=O)c2cccc(C(F)(F)F)c2)CC1,/,/,/,1.1%,/,-2.4%
COc1ccc(OCC(=O)OCC(=O)NCc2ccco2)cc1,-2.7%,-1.0,-0.6%,/,28.2µM*,7.9%
